Data taken from PubChem BioAssay (NCATS).
Inconclusive results are not listed. The source made the active and inactive calls. Unless noted, calls come from the whole dose curve; as a rule, active = well fitted curve in the direction sought with a large enough effect; inconclusive = small, poorly fitted or top-dose-only effect, or another doubt; inactive = no such curve, though single readings can be large; an effect the other way counts as inactive or inconclusive.

How the values were obtained:
[1] = target: Cytochrome P450 1A2 (Homo sapiens) (UniProt P05177); assay: p450-cyp1a2 (AID 410; calls by dose curve; note: potency is the fitted concentration of half-maximal effect)
Sequence of Cytochrome P450 1A2 (Homo sapiens) (P05177 whole entry, looked up): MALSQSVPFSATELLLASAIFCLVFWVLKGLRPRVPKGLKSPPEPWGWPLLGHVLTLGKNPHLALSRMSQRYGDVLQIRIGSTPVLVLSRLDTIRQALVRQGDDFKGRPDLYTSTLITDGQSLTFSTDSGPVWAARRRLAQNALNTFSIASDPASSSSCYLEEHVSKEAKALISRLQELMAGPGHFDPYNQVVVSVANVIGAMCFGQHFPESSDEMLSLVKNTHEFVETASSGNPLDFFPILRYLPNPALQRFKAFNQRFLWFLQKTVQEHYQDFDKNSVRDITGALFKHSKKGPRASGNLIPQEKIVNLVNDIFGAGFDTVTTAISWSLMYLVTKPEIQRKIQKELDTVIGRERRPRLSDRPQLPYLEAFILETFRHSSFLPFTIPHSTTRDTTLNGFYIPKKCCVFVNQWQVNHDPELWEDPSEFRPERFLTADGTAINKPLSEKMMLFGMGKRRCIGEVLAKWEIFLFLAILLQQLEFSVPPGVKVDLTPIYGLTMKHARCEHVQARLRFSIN
Method in brief: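 20nM CYP1A2 with 100uM Luciferin-ME (at Km) in 100mM KPO4; compound preincubated 10 min, NADPH regeneration added, 60 min at room temperature. Luciferin quantified by luminescence after detection reagent; normalized to 57 uM furafylline.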

[2] = target: Glucocorticoid receptor (Homo sapiens) (UniProt P04150); assay: GR-GFP Redistribution (AID 450;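 active = compounds whose dose series gives a full or clear partial fitted curve of increased nuclear translocation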; note: potency is the fitted concentration of half-maximal effect); settings: U2OS GR-GFP nuclear translocation, laser cytometry, 2 h
Sequence of Glucocorticoid receptor (Homo sapiens) (P04150 whole entry, looked up, the tested form may be a part): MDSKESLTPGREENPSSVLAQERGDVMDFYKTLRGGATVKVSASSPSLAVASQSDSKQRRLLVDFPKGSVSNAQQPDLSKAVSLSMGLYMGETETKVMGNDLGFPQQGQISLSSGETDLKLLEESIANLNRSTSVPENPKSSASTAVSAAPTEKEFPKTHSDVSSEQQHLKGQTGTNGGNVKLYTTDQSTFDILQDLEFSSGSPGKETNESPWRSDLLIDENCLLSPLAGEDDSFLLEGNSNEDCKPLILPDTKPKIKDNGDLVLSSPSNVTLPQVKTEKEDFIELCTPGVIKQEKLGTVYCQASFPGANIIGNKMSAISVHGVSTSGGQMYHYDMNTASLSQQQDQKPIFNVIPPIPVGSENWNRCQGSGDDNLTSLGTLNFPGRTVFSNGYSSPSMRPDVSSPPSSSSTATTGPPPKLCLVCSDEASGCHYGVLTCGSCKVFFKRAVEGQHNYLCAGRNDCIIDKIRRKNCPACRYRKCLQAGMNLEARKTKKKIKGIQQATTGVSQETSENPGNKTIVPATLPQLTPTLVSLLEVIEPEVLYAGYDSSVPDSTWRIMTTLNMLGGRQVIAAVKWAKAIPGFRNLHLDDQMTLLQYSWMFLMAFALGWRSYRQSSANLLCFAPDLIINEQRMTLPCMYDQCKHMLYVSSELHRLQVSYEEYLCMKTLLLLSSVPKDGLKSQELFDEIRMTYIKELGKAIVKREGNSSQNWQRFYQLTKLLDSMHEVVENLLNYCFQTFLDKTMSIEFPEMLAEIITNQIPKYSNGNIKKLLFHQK

[3] = target: Glucocorticoid receptor (Homo sapiens) (UniProt P04150); assay: GR-EFC Redistribution (AID 451; calls by dose curve; note: potency is the fitted concentration of half-maximal effect); settings: CHO-K1 GR-EFC translocation, beta-gal luminescence, 2 h
Method in brief: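 Translocation of GR-ED fusion to nuclear EA restores b-gal, read by luminescence after 1 h room-temperature detection. Engineered CHO-K1 biosensor cells, 1,000/well, exposed 2 h at 37 C to titrations up to 46 uM final.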

[4] = target: Mitogen-activated protein kinase 10 (Mus musculus) (UniProt Q61831); assay: JNK3 AlphaScreen Assay (AID 530; active = well fitted curve in either direction with a large enough effect, not every such curve was filed as active;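 note: kinase came from lysate of stimulated human HepG2 cells; signal reports phosphorylation of biotinylated GST-cJun 1-79 at Ser73 with 10 µM ATP; % is set by controls: 0 for no effect and ±100 for the full control effect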)
Method in brief: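 Compound titrations were preincubated 15 minutes at room temperature with substrate, antibody and pre-activated JNK3-containing HepG2 lysate. Reactions were started with 10 uM ATP and stopped with EDTA-containing bead buffer for AlphaScreen detection.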

[5] = qHTS Assay for Lipid Storage Modulators (AID 1519; calls by dose curve; for activity change, negative = inhibition: % is set by controls: 0 for no effect and ±100 for the full control effect); settings: Drosophila S3 cells, BODIPY lipid droplet/cell ratio, laser cytometry, cells loaded with oleic acid
Method in brief: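 Cells seeded at 5,000 per well were treated with compounds over a concentration series and loaded with oleic acid (400 uM, as added). Lipid droplet fluorescence (488 nm excitation, 500-530 nm channel) was read by laser-scanning cytometry and normalized to 20 uM Triacsin C.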

[6] = target: DNA dC->dU-editing enzyme APOBEC-3G (Homo sapiens) (UniProt Q9HC16); assay: qHTS for inhibitors of Vif-A3G interactions: Validation (AID 588379); note: 0% is about no effect
Sequence of DNA dC->dU-editing enzyme APOBEC-3G (Homo sapiens) (Q9HC16 whole entry, looked up): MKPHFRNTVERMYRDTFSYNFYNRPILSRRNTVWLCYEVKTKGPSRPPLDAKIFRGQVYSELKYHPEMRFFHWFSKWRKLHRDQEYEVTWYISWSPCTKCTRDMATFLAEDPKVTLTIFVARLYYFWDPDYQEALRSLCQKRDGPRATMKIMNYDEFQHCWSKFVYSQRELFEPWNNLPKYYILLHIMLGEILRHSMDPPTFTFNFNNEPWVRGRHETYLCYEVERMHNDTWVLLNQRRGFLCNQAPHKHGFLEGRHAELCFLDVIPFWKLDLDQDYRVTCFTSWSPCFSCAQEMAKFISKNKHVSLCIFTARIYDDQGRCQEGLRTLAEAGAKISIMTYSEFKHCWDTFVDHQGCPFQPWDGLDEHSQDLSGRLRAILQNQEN
Method in brief: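 HeLa cells stably expressing Vif and A3G-eYFP, 700 cells/well, incubated overnight at 37 deg C, then exposed to compound overnight at 37 deg C. Inhibition of Vif-mediated degradation read as increased yellow fluorescence (Ex 488/Em 500-530) by laser-scanning cytometry.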

[7] = Primary qHTS for small molecule stabilizers of the endoplasmic reticulum resident proteome: Secreted ER Calcium Modulated Protein (SERCaMP) assay (AID 1508630); note: % is set by controls: 0 for no effect and ±100 for the full control effect
Method in brief: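 GLuc-SERCaMP-expressing SH-SY5Y cells, pretreated 16 h with compound, are challenged with thapsigargin to empty ER calcium stores; after 4 h, coelenterazine is added directly to the medium and luminescence is imaged.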

[8] = tested on: Zika virus NS2B-NS3 protease (linked construct); assay: Primary screen NINDS Rhodamine qHTS for Zika virus inhibitors (AID 1347160); note: potency is the fitted concentration of half-maximal effect; nearly all actives have a fitted effect of over 55% in size
Method in brief: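 Kinetic fluorescence (Ex 480 nm, Em 540 nm) over 15 min with 1.5 microM Rhodamine110 peptide and 25 nM linked protease.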

[9] = OV-KATE Cancer Cell Toxicity qHTS against the NCATS CANVASS Library (AID 1347345); note: potency is the fitted concentration of half-maximal effect
Method in brief: (§1)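 ATP content after 72 h treatment, detected by CellTiter-Glo luminescence (15min room-temperature development), reflects cell viability. Wells contained 1000 cells and received compounds at 11 concentrations.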

[10] = HPAF-II Cancer Cell Toxicity qHTS against the NCATS CANVASS Library (AID 1347346); note: potency is the fitted concentration of half-maximal effect; nearly all actives have a fitted effect of over 55% in size
Method in brief: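 HPAF-II cells at 1000 cells/well were treated with an 11-point concentration series for 72 hours at 37 degrees C. Viability read by CellTiter-Glo luminescence.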

[11] = UWB1.289 Cancer Cell Toxicity qHTS against the NCATS CANVASS Library (AID 1347347); note: potency is the fitted concentration of half-maximal effect; nearly all actives have a fitted effect of over 60% in size
Method in brief: as §1

[12] = OV-SAHO Cancer Cell Toxicity qHTS against the NCATS CANVASS Library (AID 1347348); note: potency is the fitted concentration of half-maximal effect; nearly all actives have a fitted effect of over 55% in size
Method in brief: as §1

[13] = Panc-1005 Cancer Cell Toxicity qHTS against the NCATS CANVASS Library (AID 1347349); note: potency is the fitted concentration of half-maximal effect; nearly all actives have a fitted effect of over 60% in size
Method in brief: as §1

[14] = SW1088 Cancer Cell Toxicity qHTS against the NCATS CANVASS Library (AID 1347350); note: potency is the fitted concentration of half-maximal effect; nearly all actives have a fitted effect of over 75% in size
Method in brief: as §1

[15] = COV-362 Cancer Cell Toxicity qHTS against the NCATS CANVASS Library (AID 1347352); note: potency is the fitted concentration of half-maximal effect
Method in brief: (§2)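 Cells at 1000/well were given compound 4 h after plating in an 11-point series. Viability was read by CellTiter-Glo luminescence after 72 h at 37 degrees C.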

[16] = A2780 Cisplatin Sensitive Ovarian Cancer Cell Toxicity qHTS against the NCATS CANVASS Library (AID 1347353); note: potency is the fitted concentration of half-maximal effect; nearly all actives have a fitted effect of over 60% in size
Method in brief: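 A2780 cells, 750/well, settled 4 h at 37 °C, then treated with an 11-point compound series for 72 h. Viability was read as ATPLite luminescence after 10 min at room temperature, with bortezomib as control.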

[17] = UWB1.289-WTBRCA1 Cancer Cell Toxicity qHTS against the NCATS CANVASS Library (AID 1347354); note: potency is the fitted concentration of half-maximal effect
Method in brief: as §2

[18] = HPAF-II 24hr Apoptosis Induction qHTS against the NCATS CANVASS Library (AID 1347356); note: 0% is about no effect
Method in brief: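 HPAF-II cells (500/well) exposed to compounds in 11-point series for 24 h at 37 degrees C; caspase-3/7 activity read by Caspase-Glo luminescence after 15 min at room temperature. Doxorubicin titration as control.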

[19] = HEK293 18hr Apoptosis Induction qHTS against the NCATS CANVASS Library (AID 1347357); note: 0% is about no effect
Method in brief: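 Natural products applied to HEK293 for 18 hr; Caspase-Glo 3/7 readout.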

[20] = HEK293 24hr Apoptosis Induction qHTS against the NCATS CANVASS Library (AID 1347359); note: 0% is about no effect
Method in brief: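 Caspase-3/7 activation measured as luminescence from the DEVD-based Caspase-Glo reagent, 15 min at room temperature, following 24-hour compound treatment of HEK293 cells.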

[21] = tested on: NAD(P)H diaphorase (Clostridium kluyveri); assay: Diaphorse counterscreen qHTS: Assay Interference Panel against the NCATS CANVASS Library (AID 1347362); note: 0% is about no effect
Method in brief: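 Counterscreen for coupling-enzyme interference: resorufin fluorescence from resazurin/NADH turnover, read after 5 min at room temperature. Compounds were tested over an 11-point series after 15 min dark preincubation with diaphorase in PBS-Tween.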

[22] = target: Luciferin 4-monooxygenase (Photinus pyralis) (UniProt P08659); assay: Firefly luciferase counterscreen qHTS: Assay Interference Panel against the NCATS CANVASS Library (AID 1347363); note: 0% is about no effect
Sequence of Luciferin 4-monooxygenase (Photinus pyralis) (P08659 whole entry, looked up): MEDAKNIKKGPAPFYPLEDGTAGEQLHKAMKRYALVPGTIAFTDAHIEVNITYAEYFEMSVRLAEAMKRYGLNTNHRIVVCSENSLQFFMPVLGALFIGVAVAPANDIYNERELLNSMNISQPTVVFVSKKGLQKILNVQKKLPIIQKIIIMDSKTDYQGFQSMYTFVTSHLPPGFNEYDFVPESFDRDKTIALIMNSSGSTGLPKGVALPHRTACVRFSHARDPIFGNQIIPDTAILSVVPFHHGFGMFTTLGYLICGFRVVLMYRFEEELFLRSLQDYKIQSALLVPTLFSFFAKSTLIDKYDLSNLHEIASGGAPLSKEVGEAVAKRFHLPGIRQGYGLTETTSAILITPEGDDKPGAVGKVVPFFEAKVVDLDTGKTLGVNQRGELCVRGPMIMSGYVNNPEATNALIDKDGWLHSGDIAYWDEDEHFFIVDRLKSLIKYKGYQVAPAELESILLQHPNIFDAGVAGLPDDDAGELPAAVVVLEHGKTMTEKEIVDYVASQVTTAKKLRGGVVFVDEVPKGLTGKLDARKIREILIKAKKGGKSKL
Method in brief: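 Luminescence inhibition readout: compounds (11-point qHTS) sat 15 min at room temperature with substrate mix (0.013 mM luciferin and ATP), then firefly luciferase was added and signal read 5 min later.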

[23] = SDT Cancer Cell Toxicity qHTS against the NCATS CANVASS Library (AID 1347365); note: potency is the fitted concentration of half-maximal effect; nearly all actives have a fitted effect of over 60% in size
Method in brief: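 SDT dog glioma cells (500/well) exposed to an 11-point compound series for 72 hr at 37C, 5% CO2. Cytotoxicity read as ATP content by CellTiterGlo luminescence; bortezomib titration as control.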

[24] = KB-3-1 Cancer Cell Toxicity qHTS against the NCATS CANVASS Library (AID 1347366); note: potency is the fitted concentration of half-maximal effect; nearly all actives have a fitted effect of over 75% in size
Method in brief: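 Cytotoxicity toward KB-3-1 cells (500/well, DMEM + 10% FBS) was scored by CellTiter-Glo luminescence following 72 hr exposure at 37C, with bortezomib titrated as control.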

[25] = G06 Cancer Cell Toxicity qHTS against the NCATS CANVASS Library (AID 1347368)
Method in brief: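 G06 dog glioma cells, 500 per well, exposed 72 hr at 37C, 5% CO2 to compounds in an 11-point series. Cytotoxicity read as ATP content by CellTiterGlo luminescence.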

[26] = J3T Cancer Cell Toxicity qHTS against the NCATS CANVASS Library (AID 1347371); note: potency is the fitted concentration of half-maximal effect
Method in brief: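 J3T dog glioma cells, 500 per well, treated 72 h at 37C with compounds (11-point qHTS); viability from ATP content by CellTiterGlo luminescence; bortezomib titration as control.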

[27] = target: Nuclear receptor subfamily 1 group I member 3 (Homo sapiens) (UniProt Q14994); assay: qHTS for Constitutive Androstane Receptor (CAR) Antagonist screened against the NCATS CANVASS Library (AID 1347372); note: potency is the fitted concentration of half-maximal effect
Sequence of Nuclear receptor subfamily 1 group I member 3 (Homo sapiens) (Q14994 whole entry, looked up): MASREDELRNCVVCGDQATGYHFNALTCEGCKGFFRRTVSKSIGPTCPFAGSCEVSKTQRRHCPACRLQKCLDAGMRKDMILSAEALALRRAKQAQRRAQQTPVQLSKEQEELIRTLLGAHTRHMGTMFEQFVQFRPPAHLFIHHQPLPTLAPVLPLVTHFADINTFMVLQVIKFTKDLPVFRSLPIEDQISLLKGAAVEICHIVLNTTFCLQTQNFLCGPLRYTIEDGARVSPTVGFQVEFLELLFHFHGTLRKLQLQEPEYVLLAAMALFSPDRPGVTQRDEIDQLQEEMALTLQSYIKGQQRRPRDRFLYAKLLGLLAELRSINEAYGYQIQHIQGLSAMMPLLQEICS
Method in brief: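 HepG2-CYP2B6-hCAR double-stable cells plated, 4hr attach; cpd pin-transferred; CITCO 50 nM final; 24hr 37C/5% CO2; CellTiter-Fluor 1hr (fluorescence), then ONE-Glo luminescence.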

[28] = target: Nuclear receptor subfamily 1 group I member 3 (Homo sapiens) (UniProt Q14994); assay: qHTS for Constitutive Androstane Receptor (CAR) Agonist screened against the NCATS CANVASS Library (AID 1347373);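 note: every well also contained 1.5 µM PK11195 alongside the test compound; 0% is about no effect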
Method in brief: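 HepG2 cells stably carrying hCAR and a CYP2B6-2.2kb luciferase reporter, treated 24hr at 37C with compounds plus 1.5uM PK11195; activation by ONE-Glo luminescence, viability by CellTiter-Fluor.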

[29] = qHTS for Hypoxia signaling pathway (HIF-1) antagonists against the NCATS CANVASS Library (AID 1347374)
Method in brief: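 HRE-bla ME-180 cells in medium with 0.5% dialyzed FBS received compounds (11-point series) plus CoCl2 (60 uM addition stock) for 17 hrs at 37C. Beta-lactamase activity read with CCF4 (405 nm ex, 460/530 nm em); CellTiter-Glo viability measured in same wells.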

[30] = qHTS for Inflammasome Signaling Inhibitors: IL-1-beta AlphaLISA screen against the NCATS CANVASS Library (AID 1347379);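 note: human THP-1 cells primed with LPS then triggered with ATP; secreted IL-1B measured as AlphaLISA emission at 615 nm; potency is the fitted concentration of half-maximal effect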
Method in brief: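 THP-1 cells pretreated 1 hr with compound (up to 57.5 uM final), then stimulated with LPS (250 ng/mL final) and ATP (1.25 mM final). Secreted IL-1B measured by AlphaLISA after 16 hr; glyburide as positive control.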

[31] = qHTS for Antimalaria activity screened against the NCATS CANVASS Library (AID 1347380); note: potency is the fitted concentration of half-maximal effect; nearly all actives have a fitted effect of over 40% in size
Method in brief: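 Red blood cells infected with P. falciparum Dd2 (2.5% hematocrit final, 0.3% parasitemia) were exposed to compounds in an 11-point qHTS series for 72 hr at 37C under 5% O2 and 5% CO2. Lysis buffer with SYBR Green was then added for 18 hr, and fluorescence was read at 485/535 nm.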

[32] = Inflammasome Signaling qHTS Counterscreen: IL-1-beta AlphaLISA counterscreen against the NCATS CANVASS Library (AID 1347381);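 note: cell-free check with purified IL-1β in medium and no THP-1 cells; 0% is about no effect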
Method in brief: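 Cell-free interference check: compounds added to medium spiked with 4 pg purified IL-1β. Anti-IL-1β acceptor beads (6 ug/mL) with 0.6 nM biotinylated antibody added for 1 h at RT, then streptavidin donor beads (24 ug/mL) for 30 min in the dark. AlphaLISA read at 680/615 nm.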

[33] = Cytotoxicity qHTS for assessment of Hepg2 cells membrane integrity screened against the NCATS CANVASS Library (AID 1347387)
Method in brief: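 HepG2 cells (2000/well) attached overnight, then exposed 5 hr at 37C to compounds in an 11-point series (0.59 nM - 46 uM final). LDH release from damaged membranes read fluorometrically (CytoTox-ONE; 560/590 nm) after 10 min at room temperature.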

[34] = qHTS assay for small molecule disruptors of mitochondrial membrane potential screened against the NCATS CANVASS Library (AID 1347389)
Method in brief: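 HepG2 cells (2,000/well) plated overnight, then exposed to compounds in 11-point qHTS series for 1 h at 37C before 30 min Mito-MPS dye; depolarization read as fall in red aggregate (590 nm) to green monomer (535 nm) fluorescence.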

[35] = Secretion counterscreen for inhibitors of the SERCaMP assay screened against the NCATS CANVASS Library (AID 1347390);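 note: light from luciferase secreted into medium read as a measure of general secretion; potency is the fitted concentration of half-maximal effect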
Method in brief: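 Natural products are titrated in an 11-point series up to 77 uM onto SH-SY5Y-GLuc STOP cells for 20 h. Secreted reporter activity is measured as coelenterazine-driven luminescence, with Brefeldin A on each plate.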

[36] = qHTS for activators of Nrf2/ARE signaling pathway screened against the NCATS CANVASS Library (AID 1347391); note: 0% is about no effect; nearly all actives have a fitted effect of over 60% in size
Method in brief: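 ARE-bla HepG2 beta-lactamase reporter cells exposed to compounds for 16 h at 37C; CCF4 substrate 2 h, fluorescence at ex 405 nm, em 460/530 nm. Viability by CellTiter-Glo luminescence.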

[37] = qHTS for activators of dead-cell proteases activity screened against the NCATS CANVASS Library (AID 1347392);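 note: luminescence from protease leaking out of membrane-damaged cells cleaving impermeant substrate; 0% is about no effect; rising signal means more cytotoxicity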
Method in brief: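 Compounds are pin-transferred onto attached HepG2 cells, giving 11 final concentrations. After 5 h at 37C, AAF-aminoluciferin reagent is added and luminescence is recorded at room temperature.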

[38] = qHTS for inhibitors of ER calcium dysfunction: SERCaMP assay screened against the NCATS CANVASS Library (AID 1347393);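 note: % is set by controls: 0 for no effect and ±100 for the full control effect; lower secreted reporter signal means inhibitor of ER calcium depletion; nearly all actives have a fitted effect of over 40% in size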
Method in brief: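 Thapsigargin-induced ER calcium depletion drives GLuc-SERCaMP secretion from SH-SY5Y cells; compounds given 16 h beforehand were scored by lowered coelenterazine luminescence after 4 h challenge.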

[39] = Vero-766 cells viability qHTS against the NCATS CANVASS Library: Counterscreen for Zika virus inhibition assay (AID 1347394)
Method in brief: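 Counterscreen for toxicity: Vero 766 cells exposed 72 h to an 11-point compound series, viability by CellTiter-Glo.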

CCCN(CCC)[C@@H]1CCc2c(OC)cccc2[C@@H]1C
Potency [1]: 31.6 µM (active)
Potency [2]: > 46 µM (inactive)
Potency [3]: > 46 µM (inactive)
outcome [4]: inactive
activity change, negative = inhibition ([5]; at 57.5 µM (top of the series)): -0.226% (inactive)
max response ([5]; measured here: cell count channel max response): 8.03%
max response ([5]; measured here: lipid channel max response): 12.1%
Potency [6]: inactive
Potency [7]: inactive

O=C(c1ccccc1O)c1[nH]c(Cl)c(Cl)c1-n1c(C(=O)c2ccccc2O)cc(Cl)c1Cl
Potency [8]: 2.47 µM (active)
Potency [9]: 5.94 µM (active)
Potency [10]: 1.33 µM (active)
Potency [11]: 3.75 µM (active)
Potency [12]: 2.11 µM (active)
Potency [13]: 2.11 µM (active)
Potency [14]: 749 nM (active)
Potency [15]: 2.11 µM (active)
Potency [16]: 3.72 µM (active)
Potency [17]: 13.3 µM (active)
outcome [18]: inactive
Potency [19]: inactive
Potency [20]: inactive
outcome [21]: inactive
outcome [22]: inactive
Potency [23]: 2.35 µM (active)
Potency [24]: 2.35 µM (active)
Potency [25]: 5.9 µM (active)
Potency [26]: 2.96 µM (active)
Potency [27]: 3.71 µM (active)
outcome [28]: inactive
Potency [29]: 1.18 µM (active)
Potency [30]: 15.3 µM (active)
Potency [31]: 472 nM (active)
outcome [32]: inactive
outcome [33]: inactive
Potency [34]: 93.3 nM (active)
Potency [35]: 19.3 µM (active)
Potency [36]: inactive
Potency [37]: inactive
Potency [38]: inactive
Potency [39]: 1.32 µM (active)
